Compound activity from PubChem.
BJeLR viability = kills HRASV12-expressing BJeLR cells; 0.17% of 300,000 active; inhibition, % (no concentration beside the values); BJeLR (HRASV12) viability, CellTiter-Glo ATP luminescence, 48 h; in the data active = inhibition above about 50%
RN4220 kill = S. aureus RN4220 growth inhibition; OD600, 16 h; 0.33% of 330,000 active; inhibition, % (concentration not given with the values); AID 1259311; in the data active = inhibition above about 85%;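 also: plate controls were untreated cells for no effect and reference antibiotic for full effect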
CCHF vOTU inh = CCHFV vOTU protease inhibition; 0.55% of 370,000 active; Pep-AMC fluorescence; AID 651958; inhibition, % at 11.5 µM; in the data active = inhibition above about 30%; also: 0% = vehicle wells with enzyme and 100% = no enzyme wells
ugtP null kill = kills S. aureus RN4220 lacking UgtP | AID 1259309 | S. aureus RN4220 ugtP deletion, OD600 growth, 16 h | growth inhibition, % (concentration not given with the values) | 0.54% of 330,000 active; in the data active = growth inhibition above about 68%;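 also: plate controls were untreated wells for no effect and antibiotic for full effect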
PfHsp40 rescue = compounds rescuing yeast from Plasmodium falciparum HSP40 toxicity. S. cerevisiae expressing PfHsp40, growth rescue, ATP luminescence. 0.68% of 340,000 active. growth rescue, % at 12.5 µM; in the data active = growth rescue above about 28%, passing the limit was not always enough;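 also: yeast W303a lacking pdr1 and pdr3 grown in galactose medium; growth measured after three days at 30 °C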
* marks the source's active call; other numbers are inactive results; ! = not confirmed by another sample. Shown are actives, neighbours in structure and some others; about 1.6% of the full set was active somewhere.

`COc1ccc(CN2CCN(Cc3ccccc3)C(CCO)C2)cc1OC` (stereo not drawn) gave BJeLR viability -9.5, RN4220 kill 0.8, CCHF vOTU inh -7.7, ugtP null kill 6.5 and PfHsp40 rescue -1.1.
For C=CCc1ccc(OCC(O)COc2ccc(CC=C)cc2OC)c(OC)c1 the results were BJeLR viability 5.9, RN4220 kill -0.4, CCHF vOTU inh 23.4, ugtP null kill 12.4 and PfHsp40 rescue 46.5*.
Screening S=C(NN=Cc1ccccc1Cl)Nc1cccc(Cl)c1Cl returned RN4220 kill -7.9 and ugtP null kill 98.7*.
Cc1csc2ncc(C(=O)Nc3ccccc3F)c(=O)n12 was read as BJeLR viability 3.6, RN4220 kill 2.5, CCHF vOTU inh -1.3, ugtP null kill -4.1 and PfHsp40 rescue -0.1.
Cc1cc2ccccc2cc1C(=O)c1ccccc1 was read as RN4220 kill 4.7, CCHF vOTU inh 6.2, ugtP null kill 77.8 and PfHsp40 rescue 0.6.
Cc1ccc(S(=O)(=O)N(Cc2cccc(C(F)(F)F)c2)C(=O)N2CCN(C)CC2)cc1 was read as BJeLR viability 1.4, RN4220 kill 1.3, CCHF vOTU inh -5.6, ugtP null kill 7.5 and PfHsp40 rescue 51.9*.
Screening CC1(C)OC(c2ccccc2)=C/C(=C/C=Nc2ccccc2)O1 returned BJeLR viability -1.8, CCHF vOTU inh 9.6 and PfHsp40 rescue 0.3.
Screening O=C(O)c1ccc(C=NNc2ccc(S(=O)(=O)N3CCOCC3)cc2[N+](=O)[O-])cc1 returned RN4220 kill 3.5 and ugtP null kill 8.4.
CN(C(=O)c1cccc(NC(=O)Cc2ccc(NC(=O)C3CCN(S(=O)(=O)c4cccc([N+](=O)[O-])c4)CC3)cc2)c1)C1CCCC1 was read as RN4220 kill 3.6, CCHF vOTU inh 4.6, ugtP null kill 1.5 and PfHsp40 rescue 120.0*.
Screening Br/C(C=NNc1nc(N2CCOCC2)nc(N2CCOCC2)n1)=C\c1ccccc1 returned RN4220 kill -1.6 and ugtP null kill -10.6.
For COc1ccc(S(=O)(=O)Nc2ccc(O)c3ccccc23)cc1 the results were BJeLR viability 1.9, RN4220 kill 12.8, CCHF vOTU inh 81.9*, ugtP null kill -1.4 and PfHsp40 rescue -1.6.
`CC(CN1C(=O)C(=O)NCC1C)NC(=O)CC12CC3CC(CC(C3)C1)C2` (stereo not drawn) gave RN4220 kill 4.8 and ugtP null kill 1.8.
Screening CC(C)(C)c1ccc(Cn2ccc(-c3ccc4c(c3)OCO4)n2)cc1 returned BJeLR viability -4.2, RN4220 kill 4.8, CCHF vOTU inh 10.1, ugtP null kill 93.4* and PfHsp40 rescue 3.4.
For O=C1C=C(C=Cc2ccccc2)CC(c2ccc(F)cc2)C1 (stereo not drawn) the results were RN4220 kill -1.7 and ugtP null kill 34.6.
`Oc1ccc[n+](C=Cc2ccccc2)c1` gave RN4220 kill 5.4 and ugtP null kill -7.1.
Cc1ccc(CNC(=O)CSc2ccc(-c3ccccn3)nn2)cc1 was read as BJeLR viability 9.1, RN4220 kill 3.9, CCHF vOTU inh 5.0, ugtP null kill 14.6 and PfHsp40 rescue 218.9*.
For COC(=O)COc1ccc(-c2ccccc2)cc1C=O the results were BJeLR viability -3.9, RN4220 kill 7.1, CCHF vOTU inh -10.8, ugtP null kill 12.8 and PfHsp40 rescue 64.3*.
c1ccc(N(c2ccccc2)c2nc(N3CCCC3)nc(-n3ccnc3)n2)cc1 was read as BJeLR viability -14.6, RN4220 kill -8.5, CCHF vOTU inh -8.8, ugtP null kill -15.5 and PfHsp40 rescue 0.2.
`FC(F)(F)Oc1ccc(NC(=S)Nc2ccc(OC(F)(F)F)cc2)cc1` gave BJeLR viability -9.7, RN4220 kill 98.5*, CCHF vOTU inh 3.2, ugtP null kill 91.9* and PfHsp40 rescue 145.2*.
`Cc1cccc(C(=O)NNC2=C(C(=O)C(F)(F)F)CCC2)c1O` gave BJeLR viability 7.7, RN4220 kill 98.6*, CCHF vOTU inh -3.5, ugtP null kill 98.3* and PfHsp40 rescue 1.4.
For CCCOC(=O)C(C)=NNC(=O)c1ccco1 the results were RN4220 kill 2.1 and ugtP null kill -3.7.
Screening CCN(C(C)=O)c1cnc(C=NNC(N)=S)c2ccccc12 returned CCHF vOTU inh 9.4 and PfHsp40 rescue 82.3*.
`CN(C)CCCn1c(SCC(=O)Nc2nc(-c3cccc(Br)c3)cs2)nc2ccccc2c1=O` gave BJeLR viability 34.2, RN4220 kill 100.7*, CCHF vOTU inh -1.1, ugtP null kill 100.1* and PfHsp40 rescue -0.8.
`CN(C(=O)Nc1ccccc1)C1CCS(=O)(=O)C1` (stereo not drawn) gave BJeLR viability 4.0, RN4220 kill -0.9, CCHF vOTU inh 5.4, ugtP null kill -1.9 and PfHsp40 rescue -1.0.
For CCOc1ccc2nc(SCc3ccc(OC)cc3)sc2c1 the results were BJeLR viability -17.7, RN4220 kill 7.1, CCHF vOTU inh -1.9, ugtP null kill 90.2* and PfHsp40 rescue -0.5.
CC(C)CCNC(=S)Nc1ccc([N+](=O)[O-])cc1 was read as BJeLR viability -11.5, RN4220 kill 25.2, CCHF vOTU inh 7.8, ugtP null kill -0.9 and PfHsp40 rescue 127.6*.
Screening Clc1cccc(Cl)c1CON=Cc1cccs1 returned RN4220 kill 1.6 and ugtP null kill 6.4.
Screening Cc1[nH]c2ccccc2c1C=NNC(=O)c1cc(-c2ccncc2)nc2ccccc12 returned RN4220 kill 1.0 and ugtP null kill -6.8.
Screening Cc1ccc(C2CC2C(=O)NNC(=S)Nc2cccc(Cl)c2)cc1 (stereo not drawn) returned BJeLR viability -0.7, RN4220 kill -6.5, CCHF vOTU inh 21.0, ugtP null kill -8.1 and PfHsp40 rescue 78.7*.
Screening COc1cc2cnc(-c3ccccc3)c(C(=O)c3ccc(OCc4ccccc4)cc3)c2cc1OC returned RN4220 kill 6.4, CCHF vOTU inh 9.0, ugtP null kill 5.8 and PfHsp40 rescue -2.3.
`CC(OC(=O)c1cc2sccc2n1C)C(=O)NCC1CCCO1` (stereo not drawn) gave BJeLR viability -2.0, RN4220 kill 4.5, CCHF vOTU inh -6.6, ugtP null kill 3.3 and PfHsp40 rescue 105.6*.
OCCCNc1nc(-c2ccc(Cl)cc2)nnc1-c1ccc(Br)cc1 was read as BJeLR viability 3.1, RN4220 kill -8.7, CCHF vOTU inh 6.0, ugtP null kill -8.0 and PfHsp40 rescue 28.4*.
For CCOc1cc(/C=C2\SC(=S)N(NS(=O)(=O)c3ccc(C)cc3)C2=O)ccc1O the results were BJeLR viability -6.3, RN4220 kill 85.3*, CCHF vOTU inh 13.9, ugtP null kill 73.1 and PfHsp40 rescue 59.2*.
`Cc1cc(C(=O)CCl)c(C)n1CCc1ccc(F)cc1` gave BJeLR viability 3.5, RN4220 kill 21.0, CCHF vOTU inh 8.5, ugtP null kill -1.9 and PfHsp40 rescue 2.3.
`O=C(CC=NOCc1ccc(Cl)cc1Cl)c1ccc(Cl)cc1` gave RN4220 kill 6.1 and ugtP null kill -2.1.
O=C(CSc1nnnn1-c1ccccc1)Nc1ncc(Cc2ccccc2Cl)s1 was read as BJeLR viability -2.6, RN4220 kill 4.8, CCHF vOTU inh -4.5, ugtP null kill 0.2 and PfHsp40 rescue 0.8.
